These results are taken from PubChem BioAssay AID651871 (Sanford-Burnham Center for Chemical Genomics, 2012).

This assay concerns HL-1. Kind of assay: protection of cardiomyocytes from stress damage, SAR follow-up, cell-based, panel, H9c2 and HL-1, ATP luminescence, set 2 (AID 651871).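 Note: cells exposed to stressor for 2 h before ATP readout; reference of the scale not given here.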 Conditions: H9c2/HL-1 cardiomyocytes, 2-deoxyglucose stress, with 2-deoxyglucose, run 4, at 19.8 µM (top of the series).

The structures appear in SMILES notation.

For the compound `COc1ccc2c(c1OC)C(=O)N1c3ccccc3C(=O)N(Cc3cccc(Cl)c3Cl)C21` (stereo unspecified), the activity (protection/inhibition) worked out at 48.1%.
